According to PubChem BioAssay (NCI):
The panel holds about 79,000 compounds, 15% with a hit somewhere; the sample as a whole holds those more often. Calls of active or inactive are those of the source. Cut-off read from the data, not from the text of the source: active = growth inhibition above about 70%; inactive = the rest.

Columns and labels:
[1] = NCI Yeast Anticancer Drug Screen. Data for the wt2 strain (AID 169);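 note: 0% = growth of vehicle-treated yeast cultures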; conditions: S. cerevisiae wt2 strain growth inhibition, hits give high values
How it was run: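 Compound exposure of yeast; growth compared with vehicle controls; inhibition reported.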

[2] = NCI Yeast Anticancer Drug Screen. Data for the mlh1 strain (AID 171);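 note: 0% = growth of vehicle-treated control cultures of the same strain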; conditions: S. cerevisiae mlh1 strain growth inhibition, hits give high values
How it was run: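 Compounds are applied to a genetically altered yeast strain, and its growth is compared with that of vehicle-treated cultures to give percent inhibition.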

[3] = NCI Yeast Anticancer Drug Screen. Data for the sgs1 strain (AID 173);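 note: 0% = growth of vehicle-only control cultures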; conditions: S. cerevisiae sgs1 mutant, hits give high values
How it was run: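 Compounds applied to genetically altered yeast; growth compared with vehicle-treated cultures to give % inhibition.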

[4] = NCI Yeast Anticancer Drug Screen. Data for the mlh1 rad18 strain (AID 175); conditions: S. cerevisiae mlh1 rad18 strain growth inhibition, hits give high values
How it was run: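 Cells of a genetically altered yeast strain, deficient in DNA damage repair, were treated with compound. Their growth was then compared with that of vehicle-treated cultures to give inhibition.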

[5] = NCI Yeast Anticancer Drug Screen. Data for the rad18 strain (AID 177); conditions: S. cerevisiae rad18 mutant growth inhibition, hits give high values
How it was run: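 Compounds are applied to a repair-deficient yeast strain, and growth is compared with that of vehicle-treated cultures to give percent inhibition.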

[6] = NCI Yeast Anticancer Drug Screen. Data for the rad52 strain (AID 147);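 note: 0% = growth of vehicle-treated control cultures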; conditions: S. cerevisiae rad52 mutant growth inhibition, hits give high values
How it was run: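 DNA repair-defective yeast; compound exposure; growth scored against vehicle controls.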

[7] = NCI Yeast Anticancer Drug Screen. Data for the wt1 strain (AID 149);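 note: 0% = growth of vehicle-treated wt1 cultures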; conditions: S. cerevisiae wt1 strain (SPY 50644) growth inhibition, hits give high values
How it was run: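 Growth inhibition read against vehicle controls after compound exposure of the wt1 yeast strain.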

[8] = NCI Yeast Anticancer Drug Screen. Data for the rad50EPP+ strain (AID 151);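 note: 0% = growth of vehicle-treated control cultures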; conditions: S. cerevisiae rad50 mutant strain, hits give high values
How it was run: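 rad50EPP+ yeast treated with test compounds. Readout: growth vs vehicle control.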

[9] = NCI Yeast Anticancer Drug Screen. Data for the mgt1 strain (AID 153); conditions: S. cerevisiae mgt1 mutant growth inhibition, hits give high values
How it was run: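 Growth inhibition relative to vehicle controls was scored for the mgt1 yeast strain after compound exposure.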

[10] = NCI Yeast Anticancer Drug Screen. Data for the rad50 strain (AID 155);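 note: 0% = growth of vehicle-only cultures of the same strain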; conditions: S. cerevisiae rad50 strain growth inhibition, hits give high values
How it was run: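 Readout: growth inhibition relative to vehicle-treated cultures. Compound exposure was carried out in a genetically defined yeast strain deficient in DNA damage repair.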

[11] = NCI Yeast Anticancer Drug Screen. Data for the mec2-1 strain (AID 157); conditions: S. cerevisiae mec2-1 strain, hits give high values
How it was run: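 Growth inhibition is read against vehicle-treated controls after compound exposure of the mec2-1 yeast strain, which is defective in DNA damage repair or cell cycle control.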

[12] = NCI Yeast Anticancer Drug Screen. Data for the rad14 strain (AID 159);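 note: 0% = growth of vehicle-treated control cultures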; conditions: S. cerevisiae rad14 strain growth inhibition, hits give high values
How it was run: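 Growth inhibition vs vehicle controls; genetically altered yeast strain (DNA damage repair defect) treated with test compounds.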

[13] = NCI Yeast Anticancer Drug Screen. Data for the sgs1 mgt1 strain (AID 161);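 note: 0% = growth of cultures given vehicle only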; conditions: S. cerevisiae sgs1 mgt1 strain, hits give high values
How it was run: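 Yeast cells carrying a defined DNA-repair defect were exposed to test compounds. Growth inhibition was measured relative to vehicle-treated controls.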

[14] = NCI Yeast Anticancer Drug Screen. Data for the CLN2oe strain (AID 163);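 note: 0% = growth of vehicle-only control cultures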; conditions: S. cerevisiae CLN2oe strain, hits give high values
How it was run: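 Compound-treated yeast; growth vs vehicle ctrl = % inhibition. Genetically altered strain (cell-cycle control).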

[15] = NCI Yeast Anticancer Drug Screen. Data for the cln2 rad14 strain (AID 165);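 note: 0% = growth equal to vehicle treated cultures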; conditions: S. cerevisiae cln2 rad14 strain, hits give high values
How it was run: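 Growth inhibition, relative to vehicle-treated controls, is the read-out. The test organism is a yeast strain with defined genetic alterations, cln2 rad14.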

[16] = NCI Yeast Anticancer Drug Screen. Data for the bub3 strain (AID 167); conditions: S. cerevisiae bub3 mutant strain, hits give high values
How it was run: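 Readout: yeast growth inhibition, expressed relative to vehicle-only wells. The test organism is a mutant strain from a panel with lesions in DNA repair or checkpoint genes.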

[17] = at 5.0 µM (retest, dose inferred, filed as 0.5)
[18] = at 50.0 µM (retest, dose inferred, filed as 5.0)

Measured: growth inhibition

COc1ccc2c3c1OC(C)C31CC(=O)CCC1CC2 (centres undefined)
inactive: [1]; at 1.2 µM -8% | [1]; at 3.7 µM -9% | [1]; at 11.0 µM -7% | [1]; at 33.0 µM -7% | [1]; at 100.0 µM -11% | [2]; at 1.2 µM -6% | [2]; at 3.7 µM -2% | [2]; at 11.0 µM -3% | [2]; at 33.0 µM -4% | [2]; at 100.0 µM 1% | [3]; at 1.2 µM -1% | [3]; at 3.7 µM -6% | [3]; at 11.0 µM -8% | [3]; at 33.0 µM 9% | [3]; at 100.0 µM 9% | [4]; [17] 12% | [4]; [18] 51% | [4]; at 50.0 µM -0.75% | [5]; at 1.2 µM -7% | [5]; at 3.7 µM -1% | [5]; at 11.0 µM 3% | [5]; at 33.0 µM 0% | [5]; at 100.0 µM 25%

CNCC(C)CNC
inactive: [6]; at 1.2 µM -40% | [6]; at 3.7 µM -51% | [6]; at 11.0 µM -46% | [6]; at 33.0 µM -50% | [6]; at 100.0 µM -52% | [7]; at 1.2 µM -25% | [7]; at 3.7 µM -14% | [7]; at 11.0 µM -5% | [7]; at 33.0 µM -8% | [7]; at 100.0 µM -21% | [8]; at 1.2 µM -14% | [8]; at 3.7 µM -29% | [8]; at 11.0 µM -23% | [8]; at 33.0 µM -2% | [8]; at 100.0 µM -19% | [9]; at 1.2 µM 9% | [9]; at 3.7 µM 17% | [9]; at 11.0 µM 25% | [9]; at 33.0 µM 4% | [9]; at 100.0 µM 5% | [10]; at 1.2 µM 4% | [10]; at 3.7 µM -14% | [10]; [17] -6% | [10]; at 11.0 µM -28% | [10]; at 33.0 µM -27% | [10]; [18] 22% | [10]; at 100.0 µM -23% | [11]; at 1.2 µM -12% | [11]; at 3.7 µM -15% | [11]; [17] 10% | [11]; at 11.0 µM -19% | [11]; at 33.0 µM -27% | [11]; [18] 39% | [11]; at 50.0 µM 42.5% | [11]; at 100.0 µM -26% | [12]; at 1.2 µM -18% | [12]; at 3.7 µM -15% | [12]; at 11.0 µM -13% | [12]; at 33.0 µM -12% | [12]; at 100.0 µM -18% | [13]; [17] 2% | [13]; [18] 25% | [13]; at 50.0 µM 23.3% | [14]; at 1.2 µM 15% | [14]; at 3.7 µM 6% | [14]; at 11.0 µM -1% | [14]; at 33.0 µM -7% | [14]; at 100.0 µM -12% | [15]; [17] 20% | [15]; [18] 63% | [15]; at 50.0 µM 66.2% | [16]; at 1.2 µM -11% | [16]; at 3.7 µM 1% | [16]; [17] -9% | [16]; at 11.0 µM -8% | [16]; at 33.0 µM -33% | [16]; [18] 69% | [16]; at 50.0 µM -2.65% | [16]; at 100.0 µM -50% | [1]; at 1.2 µM -30% | [1]; at 3.7 µM -30% | [1]; at 11.0 µM -28% | [1]; at 33.0 µM -37% | [1]; at 100.0 µM -41% | [2]; at 1.2 µM 12% | [2]; at 3.7 µM 8% | [2]; at 11.0 µM 5% | [2]; at 33.0 µM 6% | [2]; at 100.0 µM -30% | [3]; at 1.2 µM -28% | [3]; at 3.7 µM -6% | [3]; at 11.0 µM -22% | [3]; at 33.0 µM -23% | [3]; at 100.0 µM -22% | [4]; [17] -6% | [5]; at 1.2 µM -16% | [5]; at 3.7 µM -25% | [5]; at 11.0 µM -21% | [5]; at 33.0 µM -21% | [5]; at 100.0 µM -31%
active: [10]; at 50.0 µM 73.8% | [4]; [18] 84% | [4]; at 50.0 µM 71.8%

O=[N+]([O-])[O][Sn]([O][Sn]([O][N+](=O)[O-])([c]1ccccc1)[c]1ccccc1)([c]1ccccc1)[c]1ccccc1
inactive: [6]; at 1.2 µM 6% | [6]; at 3.7 µM 9% | [6]; at 11.0 µM 13% | [6]; at 33.0 µM 32% | [6]; at 100.0 µM 57% | [7]; at 1.2 µM -3% | [7]; at 3.7 µM -7% | [7]; at 11.0 µM -11% | [7]; at 33.0 µM -2% | [7]; at 100.0 µM 62% | [8]; at 1.2 µM 8% | [8]; at 3.7 µM -2% | [8]; at 11.0 µM 0% | [8]; at 33.0 µM 20% | [9]; at 1.2 µM 8% | [9]; at 3.7 µM 10% | [9]; at 11.0 µM 25% | [9]; at 33.0 µM 10% | [10]; at 1.2 µM 16% | [10]; at 3.7 µM 20% | [10]; [17] 25% | [10]; at 11.0 µM 16% | [10]; at 33.0 µM 28% | [10]; [18] 66% | [10]; at 50.0 µM 65.2% | [11]; at 1.2 µM 9% | [11]; at 3.7 µM 0% | [11]; [17] 11% | [11]; at 11.0 µM 16% | [11]; at 33.0 µM 14% | [11]; [18] 44% | [11]; at 50.0 µM 57.6% | [12]; at 1.2 µM 0% | [12]; at 3.7 µM -8% | [12]; at 11.0 µM -7% | [12]; at 33.0 µM 22% | [13]; [17] 35% | [14]; at 1.2 µM -32% | [14]; at 3.7 µM -48% | [14]; at 11.0 µM -34% | [14]; at 33.0 µM -30% | [14]; at 100.0 µM 29% | [15]; [17] 3% | [15]; [18] 26% | [15]; at 50.0 µM 30.2% | [16]; at 1.2 µM 8% | [16]; at 3.7 µM -4% | [16]; [17] 23% | [16]; at 11.0 µM -7% | [16]; at 33.0 µM 6% | [16]; at 100.0 µM 62% | [1]; at 1.2 µM -47% | [1]; at 3.7 µM -47% | [1]; at 11.0 µM -25% | [1]; at 33.0 µM -26% | [1]; at 100.0 µM 58% | [2]; at 1.2 µM 7% | [2]; at 3.7 µM -3% | [2]; at 11.0 µM 5% | [2]; at 33.0 µM 35% | [3]; at 1.2 µM -6% | [3]; at 3.7 µM -12% | [3]; at 11.0 µM -24% | [3]; at 33.0 µM 51% | [4]; [17] 19% | [4]; [18] 67% | [4]; at 50.0 µM 68% | [5]; at 1.2 µM -12% | [5]; at 3.7 µM -12% | [5]; at 11.0 µM -11% | [5]; at 33.0 µM 5%
active: [8]; at 100.0 µM 99% | [9]; at 100.0 µM 94% | [10]; at 100.0 µM 85% | [11]; at 100.0 µM 86% | [12]; at 100.0 µM 94% | [13]; [18] 94% | [13]; at 50.0 µM 70% | [16]; [18] 84% | [16]; at 50.0 µM 72.5% | [2]; at 100.0 µM 94% | [3]; at 100.0 µM 98% | [5]; at 100.0 µM 90%
